# Measured values as given in PubChem BioAssay (NCATS).
# Records with an inconclusive call do not appear. The source made the active and inactive calls. Calls come from the whole dose curve; as a rule, active = well fitted cell-killing curve with a large enough effect; inconclusive = small, poorly fitted or top-dose-only effect; inactive = flat fitted curve, though single readings scatter.
# Experiment: Cell Viability - LYMP2-021 (AID 974);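 note: compound exposure lasts 24 hours at 37 °C; nearly all actives have a fitted effect of over 55% in size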; for activity change, negative = cytotoxicity: % is set by controls: 0 for no effect and ±100 for the full control effect
# Conditions: LYMP2-021 lymphoblastoid cells viability; series mostly up to 92.2 µM; activity change, negative = cytotoxicity: at the top concentration
# In short: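 In qHTS format, compounds are tested against 2500 lymphoblastoid cells per well for 24 h; viable cell number is inferred from ATP-driven luciferase light, and Hill-equation fitting yields AC50 values.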
# Potency is the fitted concentration of half-maximal effect.
Compound,"activity change, negative = cytotoxicity",Potency
CCOCCOC(C)=O,-2.43% (inactive),
COc1ccc(C(c2ccc(OC)cc2)C(Cl)(Cl)Cl)cc1,,inactive
O=C(O)C(Cl)Cl,-2.19% (inactive),
O=C(O)COc1ccccc1,-0.0859% (inactive),
O=[N+]([O-])c1c2ccccc2cc2ccccc12,-3.18% (inactive),
CC(C)(O)C(=O)Nc1ccc([N+](=O)[O-])c(C(F)(F)F)c1,-5.97% (inactive),
CN(C)NC(=O)CCC(=O)O,0.353% (inactive),
CCCCCCCCc1ccc(O)cc1,-9.01% (inactive),
O=[N+]([O-])c1cc([N+](=O)[O-])c2ccccc2c1,-5.89% (inactive),
CN(C)[C@@H]1C(=O)C(C(N)=O)=C(O)[C@@]2(O)C(=O)C3=C(O)c4c(O)cccc4[C@@](C)(O)[C@H]3[C@H](O)[C@@H]12,-25.9% (inactive),
CC(=O)[O][Hg][c]1ccccc1,,794 nM (active)
O=S(=O)(c1ccc(Cl)cc1)c1ccc(Cl)cc1,,inactive
CCCCOC(=O)c1ccccc1C(=O)OCc1ccccc1,-5.22% (inactive),
O=[N+]([O-])c1c(Cl)c(Cl)cc(Cl)c1Cl,-5.96% (inactive),
COC(C)(C)CCCC(C)C/C=C/C(C)=C/C(=O)OC(C)C (stereo not drawn),-11.6% (inactive),
Nc1ccc(Sc2ccc(N)cc2)cc1,-3.68% (inactive),
Nc1ccc(Cl)cc1N,-18.8% (inactive),
C=CC(=O)NCNC(=O)C=C,-4.73% (inactive),
Cc1cc(O)ccc1Cl,0.752% (inactive),
C1CCC(NC2CCCCC2)CC1,,inactive
CCCCC(CC)COC(=O)c1ccccc1C(=O)OCC(CC)CCCC (stereo not drawn),-8.16% (inactive),
Nc1ccc([N+](=O)[O-])cc1,-2.11% (inactive),
c1cc2ccc3cccc4ccc(c1)c2c34,-6.12% (inactive),
OCCCBr,-12.6% (inactive),
Nc1ccc(Cl)cc1,-11.7% (inactive),
CCOP(=O)(NC(C)C)Oc1ccc(SC)c(C)c1 (stereo not drawn),-9.15% (inactive),

# Experiment: Cell Viability - LYMP2-023 (AID 975);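 note: cells exposed to compound for 24 hours at 37 °C; nearly all actives have a fitted effect of over 55% in size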;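 for activity change, negative = cytotoxicity: cellular ATP measured by luciferase luminescence as viability proxy; plate controls were DMSO only for no effect and 92 µM tetraoctylammonium bromide control for full effect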
# Conditions: LYMP2-023 lymphoblastoid cell viability; series mostly up to 92.2 µM; activity change, negative = cytotoxicity: at the top concentration
# In short: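 In this qHTS, ATP-based luciferase luminescence (CellTiter-Glo) is quantified in human lymphoblastoid cells after 24 hr compound treatment at 37 C; tetraoctylammonium bromide serves as positive control. Concentration-response curves are Hill-fitted to give AC50.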
Compound,"activity change, negative = cytotoxicity",Potency
CCOCCOC(C)=O,2.92% (inactive),
COc1ccc(C(c2ccc(OC)cc2)C(Cl)(Cl)Cl)cc1,,inactive
O=C(O)C(Cl)Cl,-0.902% (inactive),
O=C(O)COc1ccccc1,-4.13% (inactive),
O=[N+]([O-])c1c2ccccc2cc2ccccc12,-1.54% (inactive),
CC(C)(O)C(=O)Nc1ccc([N+](=O)[O-])c(C(F)(F)F)c1,1.47% (inactive),
CN(C)NC(=O)CCC(=O)O,-7.03% (inactive),
CCCCCCCCc1ccc(O)cc1,5.71% (inactive),
O=[N+]([O-])c1cc([N+](=O)[O-])c2ccccc2c1,-6.78% (inactive),
CN(C)[C@@H]1C(=O)C(C(N)=O)=C(O)[C@@]2(O)C(=O)C3=C(O)c4c(O)cccc4[C@@](C)(O)[C@H]3[C@H](O)[C@@H]12,-10.1% (inactive),
CC(=O)[O][Hg][c]1ccccc1,,1260 nM (active)
O=S(=O)(c1ccc(Cl)cc1)c1ccc(Cl)cc1,,inactive
CCCCOC(=O)c1ccccc1C(=O)OCc1ccccc1,-6.25% (inactive),
O=[N+]([O-])c1c(Cl)c(Cl)cc(Cl)c1Cl,-1.17% (inactive),
COC(C)(C)CCCC(C)C/C=C/C(C)=C/C(=O)OC(C)C (stereo not drawn),-1.01% (inactive),
Nc1ccc(Sc2ccc(N)cc2)cc1,3.36% (inactive),
Nc1ccc(Cl)cc1N,0.161% (inactive),
C=CC(=O)NCNC(=O)C=C,-2.43% (inactive),
Cc1cc(O)ccc1Cl,2.07% (inactive),
C1CCC(NC2CCCCC2)CC1,,inactive
CCCCC(CC)COC(=O)c1ccccc1C(=O)OCC(CC)CCCC (stereo not drawn),-3.94% (inactive),
Nc1ccc([N+](=O)[O-])cc1,-1.09% (inactive),
c1cc2ccc3cccc4ccc(c1)c2c34,-6.2% (inactive),
OCCCBr,4.2% (inactive),
Nc1ccc(Cl)cc1,2.38% (inactive),
CCOP(=O)(NC(C)C)Oc1ccc(SC)c(C)c1 (stereo not drawn),-3.73% (inactive),

# Experiment: Cell Viability - LYMP2-025 (AID 976);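 note: cells exposed to compound for 24 h at 37 °C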;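 for activity change, negative = cytotoxicity: plate controls were DMSO only for no effect and tetraoctylammonium bromide control for full effect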
# Conditions: LYMP2-025 lymphoblastoid cell viability; series mostly up to 92.2 µM; activity change, negative = cytotoxicity: at the top concentration
# In short: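 Luminescent ATP readout after 24 hr treatment of a human lymphoblastoid line (LYMP2-025, 2500 cells/well, 37 C). Reagent developed 30 min at room temperature; AC50 fitted with the Hill equation.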
Compound,"activity change, negative = cytotoxicity",Potency
CCOCCOC(C)=O,-7.2% (inactive),
COc1ccc(C(c2ccc(OC)cc2)C(Cl)(Cl)Cl)cc1,,inactive
O=C(O)C(Cl)Cl,-5.22% (inactive),
O=C(O)COc1ccccc1,-18.4% (inactive),
O=[N+]([O-])c1c2ccccc2cc2ccccc12,-15.3% (inactive),
CC(C)(O)C(=O)Nc1ccc([N+](=O)[O-])c(C(F)(F)F)c1,-7.7% (inactive),
CN(C)NC(=O)CCC(=O)O,-11.1% (inactive),
CCCCCCCCc1ccc(O)cc1,-12.6% (inactive),
O=[N+]([O-])c1cc([N+](=O)[O-])c2ccccc2c1,-24.7% (inactive),
CN(C)[C@@H]1C(=O)C(C(N)=O)=C(O)[C@@]2(O)C(=O)C3=C(O)c4c(O)cccc4[C@@](C)(O)[C@H]3[C@H](O)[C@@H]12,-8.42% (inactive),
CC(=O)[O][Hg][c]1ccccc1,,1260 nM (active)
O=S(=O)(c1ccc(Cl)cc1)c1ccc(Cl)cc1,,inactive
CCCCOC(=O)c1ccccc1C(=O)OCc1ccccc1,-3.46% (inactive),
O=[N+]([O-])c1c(Cl)c(Cl)cc(Cl)c1Cl,-7.07% (inactive),
COC(C)(C)CCCC(C)C/C=C/C(C)=C/C(=O)OC(C)C (stereo not drawn),-11.1% (inactive),
Nc1ccc(Sc2ccc(N)cc2)cc1,-9.92% (inactive),
Nc1ccc(Cl)cc1N,-8.57% (inactive),
C=CC(=O)NCNC(=O)C=C,-3.06% (inactive),
Cc1cc(O)ccc1Cl,-5.89% (inactive),
C1CCC(NC2CCCCC2)CC1,,inactive
CCCCC(CC)COC(=O)c1ccccc1C(=O)OCC(CC)CCCC (stereo not drawn),-8.13% (inactive),
Nc1ccc([N+](=O)[O-])cc1,-13% (inactive),
c1cc2ccc3cccc4ccc(c1)c2c34,6.78% (inactive),
OCCCBr,-12.1% (inactive),
Nc1ccc(Cl)cc1,-6.87% (inactive),
CCOP(=O)(NC(C)C)Oc1ccc(SC)c(C)c1 (stereo not drawn),-9.36% (inactive),
